Data taken from PubChem BioAssay (NCATS).
Results filed as inconclusive are left out. Entries that show only a call come without a potency. Calls of active or inactive are those of the source. Unless noted, the call rests on the fitted dose curve; in most records, active means well fitted curve in the direction sought with a large enough effect; inconclusive means small, poorly fitted or top-dose-only effect, or another doubt; inactive means no such curve, though single readings can be large; an effect the other way counts as inactive or inconclusive.

Key:
[1] = AP1 Signaling Pathway (AID 357; active means well fitted curve in either direction with a large enough effect, not every such curve was filed as active;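 further: ME-180 reporter cells stimulated with EGF at its EC50 level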)
Summary of the method: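 Beta-lactamase reporter under AP-1 response element, ME-180 background. Stimulus: EC50 EGF. Compound exposure 5 h, 37 °C. Detection: CCF4, 2.5 h RT, 460/530 nm. Values: AC50 from titration.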

[2] = molecular target: Cytochrome P450 1A2 (Homo sapiens) (UniProt P05177); assay: p450-cyp1a2 (AID 410; calls by dose curve; further: potency means the concentration at half of the fitted maximal effect)
Summary of the method: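 Luminescent demethylation readout: Luciferin-ME (100uM, equal to Km) turned over by 20nM CYP1A2 for 60 min at room temperature after NADPH regeneration addition, following 10 min compound preincubation. Normalization used 57 uM furafylline as full inhibition.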

[3] = NFAT Signaling Pathway (AID 444; active means well fitted curve in either direction with a large enough effect, not every such curve was filed as active;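 further: carbachol stimulus at about its EC50 of 1 µM final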); conditions: Jurkat NFAT-bla M1, carbachol, beta-lactamase ratio, 5 h; at 17.2 µM (top of the series) unless noted
Summary of the method: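 Jurkat cells carrying an NFAT-driven β-lactamase reporter and co-transfected muscarinic M1 receptor were treated with compound plus carbachol (1 uM final, an EC50 level) for 5 h at 37 °C. CCF4 loading followed for 1 h at RT; 460/530 nm ratio gave %activity.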

[4] = Stat Signaling Pathway (AID 446; active means well fitted curve in either direction with a large enough effect, not every such curve was filed as active;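 further: ME-180 cervical cancer cells given 40 pM IL-6 alongside compound; SIE-controlled beta-lactamase reporter measured as 460/530 nm FRET emission ratio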)
Summary of the method: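 Overnight-plated ME-180 cells bearing a STAT Inducible Element beta-lactamase reporter; 5 h co-exposure to compound and 40 pM IL-6; values normalized to 300 pM IL-6 and 125 nM JAK inhibitor controls.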

[5] = molecular target: Glucocorticoid receptor (Homo sapiens) (UniProt P04150); assay: GR-GFP Redistribution (AID 450;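 active means compounds whose dose series gives a full or clear partial fitted curve of increased nuclear translocation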; further: potency means the concentration at half of the fitted maximal effect); conditions: U2OS GR-GFP nuclear translocation, laser cytometry, 2 h
[6] = molecular target: Glucocorticoid receptor (Homo sapiens) (UniProt P04150); assay: GR-EFC Redistribution (AID 451; calls by dose curve; further: potency means the concentration at half of the fitted maximal effect); conditions: CHO-K1 GR-EFC translocation, beta-gal luminescence, 2 h
Summary of the method: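 CHO-K1 cells stably expressing nuclear-localized β-gal enzyme acceptor and GR fused C-terminally to the enzyme donor fragment; ligand-driven nuclear translocation restores β-gal by complementation. Compounds titrated up to 46 uM final, 2 h at 37 °C; luminescence read.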

[7] = molecular target: Mitogen-activated protein kinase 10 (Mus musculus) (UniProt Q61831); assay: JNK3 AlphaScreen Assay (AID 530; active means well fitted curve in either direction with a large enough effect, not every such curve was filed as active;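 further: kinase came from lysate of stimulated human HepG2 cells; signal reports phosphorylation of biotinylated GST-cJun 1-79 at Ser73 with 10 µM ATP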)
Summary of the method: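 Phosphorylation of biotinylated GST-cJun(1-79) at Ser73 is measured by AlphaScreen proximity luminescence. Enzyme is JNK3 in HepG2 lysates activated with interleukin-1beta and tumor necrosis factor alpha; ATP is 10 uM final.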

[8] = molecular target: 3',5'-cyclic-AMP phosphodiesterase 4B (Homo sapiens) (UniProt Q07343); assay: qHTS Assay for Inhibitors of PDE-IV (AID 607; active means well fitted activation curve with a large enough effect in the main read-out, with a control signal flat, not every such curve was filed as active)
Summary of the method: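 Live HEK293 cells with a modified cyclic nucleotide-gated (CNG) channel report intracellular cAMP via membrane-potential dye fluorescence (ex 535/em 590 nm). Endogenous PDE-IV was targeted. Compounds were tested at up to 22.9 uM final; RO 20-1724 100 uM served as control.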

[9] = qHTS Assay for Lipid Storage Modulators (AID 1519; calls by dose curve); conditions: Drosophila S3 cells, BODIPY lipid droplet/cell ratio, laser cytometry, cells loaded with oleic acid; for activity change, negative = inhibition: at 25.7 µM (top of the series)
Summary of the method: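 Cells seeded at 5,000 per well were treated with compounds over a concentration series and loaded with oleic acid (400 uM, as added). Lipid droplet fluorescence (488 nm excitation, 500-530 nm channel) was read by laser-scanning cytometry and normalized to 20 uM Triacsin C.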

[10] = molecular target: Ubiquitin carboxyl-terminal hydrolase 1 (Homo sapiens) (UniProt O94782); assay: Inhibitors of USP1/UAF1: Pilot qHTS (AID 504865);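 further: rhodamine fluorescence freed from ubiquitin-rhodamine substrate followed over time; top concentration of the series differs between compounds; nearly all actives have a fitted effect of over 35% in size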
Summary of the method: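 Enzyme-free wells gave the negative control, while test wells held 1nM USP1/UAF1 preincubated with compound for 15 min at room temperature. Ub-Rho at 150nM final started the reaction, and fluorescence at 480/540 nm was recorded kinetically.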

[11] = molecular target: Luciferin 4-monooxygenase (Photinus pyralis) (UniProt P08659); assay: Biochemical firefly luciferase enzyme assay for NPC (AID 624030);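 further: purified P. pyralis luciferase at 10 nM with luciferin and ATP substrate; nearly all actives have a fitted effect of over 70% in size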
Summary of the method: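 Counter-screen for direct inhibition of the luciferase enzyme by approved-drug library compounds, run at 10 nM enzyme in 50 mM Tris acetate (final). Luminescence was read within 5 min of enzyme-buffer addition and normalized to PTC124 versus DMSO (0%).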

[12] = S16 Schwann cell viability assay (CellTiter-Glo assay) (AID 624031);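 further: native untransfected S16 rat Schwann cells; cellular ATP luminescence as a viability measure; nearly all actives have a fitted effect of over 70% in size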
Summary of the method: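 Parental S16 cells, 24 h compound, 37 °C. ATP-luminescence viability; DMSO = 0% activity, empty wells as reference; curves classified by fit quality and efficacy.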

[13] = S16 Schwann cell PMP22 intronic element beta-lactamase assay (AID 624044; calls by dose curve; further: nearly all actives have a fitted effect of over 15% in size)
Summary of the method: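 Beta-lactamase reporter under a PMP22 intronic regulatory element in stable S16 rat Schwann cells; 24 h compound exposure. 460 nm blue signal normalized between DMSO (0%) and potassium clavulanate, with 535 nm FRET tracking viability; curves classed by r2 and response.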

[14] = qHTS profiling for inhibitors of Plasmodium falciparum proliferation (AID 504749); further: potency means the concentration at half of the fitted maximal effect; on all read-outs here: nearly all actives have a fitted effect of over 60% in size; conditions: P. falciparum in erythrocytes, SYBR Green DNA, 72 h; for activity, negative = inhibition: at 12.8 µM (top of the series)
Summary of the method: (§1)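 Quantitative HTS: compounds pinned into medium, infected erythrocytes added (0.3% parasitemia, 2.5% hematocrit), 72 h culture at 37 C under 5% CO2. Saponin/Triton lysis with SYBR Green I, overnight RT, then fluorescence read.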

FAB9 = assay: as above; conditions: P. falciparum in erythrocytes, SYBR Green DNA, 72 h; series mostly up to 12.8 µM
Summary of the method: as §1

JCK = assay: as above; conditions: P. falciparum in erythrocytes, SYBR Green DNA, 72 h; series mostly up to 12.8 µM
Summary of the method: as §1

C2A = assay: as above; conditions: P. falciparum in erythrocytes, SYBR Green DNA, 72 h; series mostly up to 12.8 µM
Summary of the method: as §1

CP217 = assay: as above; conditions: P. falciparum in erythrocytes, SYBR Green DNA, 72 h; series mostly up to 12.8 µM
Summary of the method: as §1

CP250 = assay: as above; conditions: P. falciparum in erythrocytes, SYBR Green DNA, 72 h; series mostly up to 12.8 µM
Summary of the method: as §1

SC27B = assay: as above; conditions: P. falciparum in erythrocytes, SYBR Green DNA, 72 h; series mostly up to 12.8 µM
Summary of the method: as §1

[15] = measured here: cell count channel max response
[16] = measured here: lipid channel max response

Sequence of Glucocorticoid receptor (Homo sapiens) (P04150 whole entry, looked up, the tested form may be a part): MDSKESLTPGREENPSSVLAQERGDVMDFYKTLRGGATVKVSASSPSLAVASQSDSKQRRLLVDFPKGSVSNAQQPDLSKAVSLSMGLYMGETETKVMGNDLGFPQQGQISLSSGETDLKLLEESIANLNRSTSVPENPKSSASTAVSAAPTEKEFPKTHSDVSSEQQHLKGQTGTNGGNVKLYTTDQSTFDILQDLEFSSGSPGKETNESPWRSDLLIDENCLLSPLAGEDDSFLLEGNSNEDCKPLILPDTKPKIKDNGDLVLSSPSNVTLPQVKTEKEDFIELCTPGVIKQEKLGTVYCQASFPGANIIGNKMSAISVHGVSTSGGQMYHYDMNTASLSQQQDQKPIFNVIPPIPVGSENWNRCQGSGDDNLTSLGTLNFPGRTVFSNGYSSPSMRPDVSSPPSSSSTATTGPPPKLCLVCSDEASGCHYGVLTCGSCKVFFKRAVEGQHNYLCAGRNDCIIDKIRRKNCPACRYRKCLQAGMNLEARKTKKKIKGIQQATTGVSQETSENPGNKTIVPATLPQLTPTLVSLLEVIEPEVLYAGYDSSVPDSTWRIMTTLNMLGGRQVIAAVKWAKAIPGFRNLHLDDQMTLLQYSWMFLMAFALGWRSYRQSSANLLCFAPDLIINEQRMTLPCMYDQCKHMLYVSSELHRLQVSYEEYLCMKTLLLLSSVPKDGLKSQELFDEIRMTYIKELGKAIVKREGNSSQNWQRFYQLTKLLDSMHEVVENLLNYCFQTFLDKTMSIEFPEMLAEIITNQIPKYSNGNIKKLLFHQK
Sequence of Ubiquitin carboxyl-terminal hydrolase 1 (Homo sapiens) (O94782 whole entry, looked up): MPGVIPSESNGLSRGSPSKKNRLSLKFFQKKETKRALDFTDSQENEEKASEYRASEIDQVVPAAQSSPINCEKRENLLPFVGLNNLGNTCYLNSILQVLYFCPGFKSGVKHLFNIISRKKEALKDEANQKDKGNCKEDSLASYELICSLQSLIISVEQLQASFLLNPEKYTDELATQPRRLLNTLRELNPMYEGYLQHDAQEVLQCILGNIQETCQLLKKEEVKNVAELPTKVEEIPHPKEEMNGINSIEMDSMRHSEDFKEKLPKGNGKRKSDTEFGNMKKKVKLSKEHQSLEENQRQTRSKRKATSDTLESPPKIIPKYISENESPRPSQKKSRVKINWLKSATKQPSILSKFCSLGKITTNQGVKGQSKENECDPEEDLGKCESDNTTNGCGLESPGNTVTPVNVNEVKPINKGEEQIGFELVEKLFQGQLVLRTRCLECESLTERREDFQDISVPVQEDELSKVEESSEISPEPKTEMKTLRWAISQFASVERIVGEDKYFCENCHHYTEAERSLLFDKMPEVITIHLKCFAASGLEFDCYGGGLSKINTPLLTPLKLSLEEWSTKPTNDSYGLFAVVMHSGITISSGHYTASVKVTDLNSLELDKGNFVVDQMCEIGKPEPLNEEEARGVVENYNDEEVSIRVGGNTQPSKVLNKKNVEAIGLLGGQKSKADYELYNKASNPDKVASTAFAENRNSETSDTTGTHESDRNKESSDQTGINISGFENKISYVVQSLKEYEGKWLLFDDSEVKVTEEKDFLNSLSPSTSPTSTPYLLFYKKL
Sequence of Cytochrome P450 1A2 (Homo sapiens) (P05177 whole entry, looked up): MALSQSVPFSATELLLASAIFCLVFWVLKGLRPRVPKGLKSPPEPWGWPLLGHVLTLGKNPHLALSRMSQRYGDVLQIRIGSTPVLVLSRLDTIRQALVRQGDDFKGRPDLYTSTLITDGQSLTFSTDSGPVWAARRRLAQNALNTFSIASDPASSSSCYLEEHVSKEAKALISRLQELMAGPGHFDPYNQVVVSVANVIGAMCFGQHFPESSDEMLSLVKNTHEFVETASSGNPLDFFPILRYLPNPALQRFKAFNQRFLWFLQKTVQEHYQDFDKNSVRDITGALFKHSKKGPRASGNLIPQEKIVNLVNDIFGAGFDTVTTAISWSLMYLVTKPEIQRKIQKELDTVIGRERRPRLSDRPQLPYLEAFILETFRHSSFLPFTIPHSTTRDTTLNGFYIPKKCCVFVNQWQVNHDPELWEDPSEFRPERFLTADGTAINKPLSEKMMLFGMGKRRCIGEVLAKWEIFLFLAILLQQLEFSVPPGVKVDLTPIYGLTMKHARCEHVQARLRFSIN
Sequence of Luciferin 4-monooxygenase (Photinus pyralis) (P08659 whole entry, looked up): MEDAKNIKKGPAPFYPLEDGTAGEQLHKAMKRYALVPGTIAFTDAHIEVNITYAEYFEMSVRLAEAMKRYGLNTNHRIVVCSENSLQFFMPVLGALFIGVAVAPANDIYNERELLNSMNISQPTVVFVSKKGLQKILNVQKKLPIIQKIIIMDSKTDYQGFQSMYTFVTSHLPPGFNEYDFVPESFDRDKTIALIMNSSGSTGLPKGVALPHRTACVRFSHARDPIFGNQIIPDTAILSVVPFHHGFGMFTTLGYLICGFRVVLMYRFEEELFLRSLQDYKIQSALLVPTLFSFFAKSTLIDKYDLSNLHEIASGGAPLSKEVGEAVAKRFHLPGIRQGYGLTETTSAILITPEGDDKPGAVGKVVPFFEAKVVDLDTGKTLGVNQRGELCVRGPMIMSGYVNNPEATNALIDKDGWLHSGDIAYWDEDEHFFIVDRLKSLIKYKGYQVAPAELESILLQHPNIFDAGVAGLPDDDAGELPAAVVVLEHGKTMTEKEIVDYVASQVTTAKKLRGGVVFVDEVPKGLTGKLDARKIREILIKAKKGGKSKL
Sequence of 3',5'-cyclic-AMP phosphodiesterase 4B (Homo sapiens) (Q07343 whole entry, looked up): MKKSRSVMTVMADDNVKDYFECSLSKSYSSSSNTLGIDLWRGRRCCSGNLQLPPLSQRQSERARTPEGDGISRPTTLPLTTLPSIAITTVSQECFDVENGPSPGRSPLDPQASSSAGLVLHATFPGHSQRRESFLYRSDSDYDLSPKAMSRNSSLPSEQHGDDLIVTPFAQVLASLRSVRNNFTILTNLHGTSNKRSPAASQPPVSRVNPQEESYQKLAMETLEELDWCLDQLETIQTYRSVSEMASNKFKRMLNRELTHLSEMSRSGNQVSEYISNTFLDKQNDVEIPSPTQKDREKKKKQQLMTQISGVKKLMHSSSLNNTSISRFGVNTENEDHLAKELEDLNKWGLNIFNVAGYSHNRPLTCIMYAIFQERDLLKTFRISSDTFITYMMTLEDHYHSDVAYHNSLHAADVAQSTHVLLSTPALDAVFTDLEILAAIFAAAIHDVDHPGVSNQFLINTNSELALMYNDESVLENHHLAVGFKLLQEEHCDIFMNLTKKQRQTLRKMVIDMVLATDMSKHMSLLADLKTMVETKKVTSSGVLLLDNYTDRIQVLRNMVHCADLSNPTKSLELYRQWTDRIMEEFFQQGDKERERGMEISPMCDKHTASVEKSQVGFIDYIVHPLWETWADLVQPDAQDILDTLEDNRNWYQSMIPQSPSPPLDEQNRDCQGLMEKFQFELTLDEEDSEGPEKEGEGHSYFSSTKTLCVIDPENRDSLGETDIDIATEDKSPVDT

COc1cc(N)c(Cl)cc1C(=O)N[C@H]1CCN(CCCOc2ccc(F)cc2)C[C@H]1OC
outcome [1]: inactive | Potency [2]: inactive | activity change, negative = inhibition [3]: -12.4% (inactive) | outcome [4]: inactive | Potency [5]: > 20.6 µM (inactive) | Potency [6]: > 20.6 µM (inactive) | Potency [7]: inactive | outcome [8]: inactive | activity change, negative = inhibition [9]: 2.27% (inactive) | max response [9, 15]: -1.69% | max response [9, 16]: 0.873% | Potency [10]: inactive | Potency [11]: inactive | outcome [12]: inactive | Potency [13]: inactive | Potency ([14]; parasite line A): 3.55 µM (active) | Potency (FAB9): inactive | Potency (JCK): inactive

C=CCOc1ccccc1OC[C@H](O)CNC(C)C
outcome [1]: inactive | Potency [2]: 5.01 µM (active) | activity change, negative = inhibition [3]: -9.75% (inactive) | outcome [4]: inactive | Potency [5]: > 20.6 µM (inactive) | Potency [6]: > 20.6 µM (inactive) | Potency [7]: inactive | outcome [8]: inactive | activity change, negative = inhibition [9]: 2.07% (inactive) | max response [9, 15]: -12.4% | max response [9, 16]: -9.74% | Potency [10]: inactive | Potency [11]: inactive | outcome [12]: inactive | Potency [13]: inactive | activity, negative = inhibition ([14]; parasite line A): -6.89% (inactive) | activity, negative = inhibition ([14]; parasite line B): -26.4% (inactive) | Potency (C2A): inactive | Potency (CP217): inactive | Potency (CP250): inactive | Potency (FAB9): inactive | Potency (JCK): inactive | Potency (SC27B): inactive

Nc1c2ccccc2nc2c(O)cccc12
outcome [1]: inactive | Potency [2]: 6.31 µM (active) | activity change, negative = inhibition [3]: -1.27% (inactive) | outcome [4]: inactive | Potency [5]: > 20.6 µM (inactive) | Potency [6]: > 20.6 µM (inactive) | Potency [7]: inactive | outcome [8]: inactive | activity change, negative = inhibition [9]: -0.346% (inactive) | max response [9, 15]: -4.58% | max response [9, 16]: -4.09% | Potency [10]: inactive

COC(=O)C1=C(C)NC(C)=C(C(=O)OC(C)C)[C@H]1c1cccc2nonc12
outcome [1]: inactive | Potency [2]: 12.6 µM (active) | activity change, negative = inhibition [3]: -22.3% (inactive) | outcome [4]: inactive | Potency [5]: > 20.6 µM (inactive) | Potency [6]: > 20.6 µM (inactive) | Potency [7]: inactive | outcome [8]: inactive | activity change, negative = inhibition [9]: -0.0066% (inactive) | max response [9, 15]: -21.2% | max response [9, 16]: -22.3% | Potency [11]: inactive | outcome [12]: inactive | Potency [13]: inactive | Potency (C2A): inactive | Potency (CP217): inactive | Potency (CP250): inactive | Potency (FAB9): inactive | Potency (JCK): inactive

CC(=O)OCC(=O)[C@@]1(O)CC[C@@H]2[C@H]3CCC4=CC(=O)C=C[C@]4(C)[C@]3(F)[C@@H](O)C[C@@]21C
outcome [1]: inactive | Potency [2]: inactive | activity change, negative = inhibition [3]: -2.98% (inactive) | outcome [4]: inactive | Potency [5]: 0.00326 µM (active) | Potency [6]: 0.035 µM (active) | Potency [7]: inactive | outcome [8]: inactive | activity change, negative = inhibition [9]: 0.563% (inactive) | max response [9, 15]: 15.5% | max response [9, 16]: -0.686% | Potency [10]: inactive | Potency [11]: inactive | outcome [12]: inactive | Potency [13]: inactive | activity, negative = inhibition ([14]; parasite line A): -3.89% (inactive) | activity, negative = inhibition ([14]; parasite line B): 16% (inactive) | Potency (C2A): inactive | Potency (CP217): inactive | Potency (CP250): inactive | Potency (FAB9): inactive | Potency (JCK): inactive | Potency (SC27B): inactive

C[C@H](N)CCCC(C)(C)O
outcome [1]: inactive | Potency [2]: inactive | activity change, negative = inhibition [3]: -3.85% (inactive) | outcome [4]: inactive | Potency [5]: > 20.6 µM (inactive) | Potency [6]: > 20.6 µM (inactive) | Potency [7]: inactive | outcome [8]: inactive | activity change, negative = inhibition [9]: -0.344% (inactive) | max response [9, 15]: 0.317% | max response [9, 16]: 0.936% | Potency [10]: inactive
